Measured values taken from PubChem BioAssay (EPA / NIEHS).
Inconclusive results are not listed. Calls of active or inactive are those of the source. How the source made its calls, unless noted: active means hit-call score of the fitted dose curve at least 0.9, where 1 is the maximum; inactive means score below 0.9.

Columns and labels:
[1] = molecular target: Bile acid receptor (Homo sapiens) (UniProt Q96RI1); experiment: ATG_FXR_TRANS: Attagene TRANS-FACTORIAL HepG2 Assay for Farnesoid X Receptor (FXR) (AID 2282979; active means hit-call score of the fitted dose curve at least 0.9, where 1 is the maximum;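 further: hits raise reporter mRNA above DMSO so AC50 marks FXR activation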); settings: HepG2 Attagene TRANS FXR-GAL4 reporter transcription
In short: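 Reporter transcripts from transfected HepG2 cells were measured 24 h after dosing, using RT-PCR with capillary electrophoresis of 6-FAM-labelled fragments. The read-out reflects activity of exogenous FXR-Gal4 chimera on GAL4-UAS units, with induction relative to DMSO.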

[2] = molecular target: Transcriptional activator Myb (Homo sapiens) (UniProt P10242); experiment: ATG_Myb_CIS: Attagene CIS-FACTORIAL HepG2 Assay for human Myeloblastosis (Myb) Proto-Oncogene Transcription Factor (AID 2282986); settings: HepG2 Attagene CIS-FACTORIAL Myb reporter transcription; actives raise or lower the signal
In short: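 Transiently transfected HepG2 cells, treated 24 h. Reporter mRNA quantified by RT-PCR/capillary electrophoresis; bidirectional fit relative to DMSO.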

[3] = molecular target: Nuclear respiratory factor 1 (Homo sapiens) (UniProt Q16656); experiment: ATG_NRF1_CIS: Attagene CIS-FACTORIAL HepG2 Assay for human Nuclear Respiratory Factor 1 (NRF1) Orphan Gene (AID 2282987); settings: HepG2 NRF1 cis-element reporter, Attagene multiplex; actives raise or lower the signal
In short: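 Cells (HepG2, transient MRTU transfection) are exposed to compound for 24 h, then RNA isolated and reporter mRNA amplified and fluorescently labelled. Fragments are separated by capillary electrophoresis; signal change is fitted bidirectionally relative to DMSO.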

[4] = ATG_NFI_CIS: Attagene CIS-FACTORIAL HepG2 Assay for human Nuclear Factor I (NFI) (AID 2282989); settings: HepG2 cis-regulatory reporter, NFI response element transcription; actives raise or lower the signal
In short: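 Read-out: reporter mRNA via RT-PCR plus capillary electrophoresis with fluorescence detection. Transiently transfected HepG2 (endogenous TF activity on cis promoters), 24 h compound exposure; gain or loss of signal fitted against DMSO.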

[5] = molecular target: Myc proto-oncogene protein (Homo sapiens) (UniProt P01106); experiment: ATG_Myc_CIS: Attagene CIS-FACTORIAL HepG2 Assay for human Myelocytomatosis (Myc) Proto-Oncogene Transcription Factor (AID 2282990); settings: HepG2, Attagene cis-reporter transcription factor activity; actives raise or lower the signal
In short: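 DMSO-normalised, bidirectionally fitted reporter mRNA signal. HepG2 cells transfected with cis reporter constructs, treated 24 h; transcripts detected by RT-PCR, 6-FAM primer extension and CE.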

[6] = ATG_NF_kB_CIS: Attagene CIS-FACTORIAL HepG2 Assay for human Nuclear Factor Kappa B (NF-kB) (AID 2282991); settings: HepG2 Attagene cis-factorial NF-kB reporter mRNA; actives raise or lower the signal
In short: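 Measures mRNA induction of an NF-kB-responsive cis-element reporter in HepG2 cells transfected with multiple reporter units, sampled 24 h post-dosing; quantified by fluorescence after RT-PCR and capillary electrophoresis, fitted for activation or inhibition against DMSO.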

[7] = ATG_NRF2_ARE_CIS: Attagene CIS-FACTORIAL HepG2 Assay for human Nuclear Factor Erythroid 2 Related Factor 2 (NFR2) response to Antioxidant Response Elements (ARE) (AID 2282992); settings: HepG2 Attagene ARE/NRF2 reporter, transcription factor activity; actives raise or lower the signal;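 on AC50: reporter mRNA level measured by RT-PCR and capillary electrophoresis fluorescence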
In short: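 Transient MRTU transfection of HepG2; 24 h compound exposure; TriZol RNA, RT with oligo(dT), PCR, 6-FAM primer extension, HpaI cut, CE. Bidirectional fit vs DMSO.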

[8] = ATG_Oct_MLP_CIS: Attagene CIS-FACTORIAL HepG2 Assay for human Octamer-Binding Transcription Factor (Oct) (AID 2282993); settings: HepG2 Attagene cis-factorial Oct reporter, mRNA; actives raise or lower the signal
In short: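 Read-out: reporter mRNA via RT-PCR plus capillary electrophoresis of 6-FAM-labelled fragments. Transiently transfected HepG2, 24 h exposure, endogenous TF activity on cis elements. Gain or loss of signal fitted relative to DMSO.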

[9] = molecular target: Cellular tumor antigen p53 (Homo sapiens) (UniProt P04637); experiment: ATG_p53_CIS: Attagene CIS-FACTORIAL HepG2 Assay for human p53 Transcription Factor (AID 2282994); settings: HepG2 p53 cis-element reporter, Attagene mRNA; actives raise or lower the signal
In short: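 HepG2, transient MRTU transfection (cis promoter elements, endogenous TFs); 24 h dosing; RNA isolation, RT-PCR, 6-FAM primer extension, HpaI digest, CE fluorescence; bidirectional fit vs DMSO.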

[10] = molecular target: Oxysterols receptor LXR-alpha (Homo sapiens) (UniProt Q13133); experiment: ATG_LXRa_TRANS: Attagene TRANS-FACTORIAL HepG2 Assay for human Liver X Receptor alpha (LXRa) (AID 2282980; active means hit-call score of the fitted dose curve at least 0.9, where 1 is the maximum); settings: HepG2 Attagene TRANS reporter, LXRa transactivation
In short: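 Chemical-induced reporter mRNA measured by RT-PCR with fluorescent labelling and capillary electrophoresis after 24 h dosing of transiently transfected HepG2 cells expressing exogenous NR-Gal4 chimeras; increases scored against DMSO baseline.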

[11] = molecular target: Hepatocyte nuclear factor 4-alpha (Homo sapiens) (UniProt P41235); experiment: ATG_HNF4a_TRANS: Attagene TRANS-FACTORIAL HepG2 Assay for human Hepatocyte Nuclear Factor 4 alpha (HNF4a) (AID 2282982; active means hit-call score of the fitted dose curve at least 0.9, where 1 is the maximum); settings: HepG2 HNF4a transactivation reporter, mRNA readout
In short: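 Cells used were human HepG2, transiently carrying GAL4-UAS reporter units read out against exogenous NR-GAL4 chimeras. Reporter transcript levels after 24 h dosing were quantified by fluorescent RT-PCR and capillary electrophoresis.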

[12] = ATG_M_06_TRANS: Attagene TRANS-FACTORIAL HepG2 Assay for M06 Transcription Factor (Internal Marker) (AID 2282983; active means hit-call score of the fitted dose curve at least 0.9, where 1 is the maximum); settings: HepG2 Attagene TRANS M06 internal marker reporter
In short: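 Cells: HepG2, transient multi-reporter transfection. Exposure: 24 h. Detection: RT-PCR, 6-FAM labelling, HpaI digestion (2 h, 37 °C), capillary electrophoresis. Baseline: DMSO.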

[13] = ATG_M_32_TRANS: Attagene TRANS-FACTORIAL HepG2 Assay for M32 Transcription Factor (Internal Marker) (AID 2282984; active means hit-call score of the fitted dose curve at least 0.9, where 1 is the maximum;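 further: transcript level of a background control reporter unit measured by RT-PCR and capillary electrophoresis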); settings: HepG2 Attagene TRANS M32 internal marker reporter
In short: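 Human hepatoma HepG2, transient MRTU transfection, 24 h treatment. RNA → RT-PCR → fluorescent primer extension → HpaI digest (2 h, 37 C) → CE. Positive-direction fit vs DMSO.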

[14] = molecular target: Oxysterols receptor LXR-beta (Homo sapiens) (UniProt P55055); experiment: ATG_LXRb_TRANS: Attagene TRANS-FACTORIAL HepG2 Assay for human Liver X Receptor beta (LXRb) (AID 2282981; active means hit-call score of the fitted dose curve at least 0.9, where 1 is the maximum); settings: HepG2 Attagene TRANS GAL4-LXRb reporter, mRNA
In short: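 In this TRANS format, exogenous chimeric NR-Gal4 protein activity, not endogenous factors, drives reporter expression in transfected human HepG2 cells. Exposure lasted 24 h; reporter mRNA was read by fluorescent capillary electrophoresis.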

[15] = molecular target: Nuclear receptor subfamily 4 group A member 2 (Homo sapiens) (UniProt P43354); experiment: ATG_NURR1_TRANS: Attagene TRANS-FACTORIAL HepG2 Assay for human Nuclear Receptor Related Protein 1 (NURR1) (AID 2282985; active means hit-call score of the fitted dose curve at least 0.9, where 1 is the maximum); settings: HepG2 Attagene TRANS reporter, mRNA readout
In short: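 After 24 h chemical dosing, total RNA from transiently transfected HepG2 cells was reverse-transcribed and reporter cDNA PCR-amplified, FAM-labelled and analysed by capillary electrophoresis. Activity fitted in positive direction, DMSO as negative control.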

[16] = BSK_3C_TissueFactor: BioMAP Diversity Plus: 3C Assay for Tissue Factor Biomarker Activity (AID 2282997); settings: BioMAP 3C HUVEC, tissue factor biomarker readout; actives raise or lower the signal
In short: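 Dosing of human umbilical vein endothelial cells preceded a 24 h incubation. Tissue Factor was then read by ELISA, with increases and decreases both scored relative to DMSO controls.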

[17] = BSK_3C_uPAR: BioMAP Diversity Plus: 3C Assay for Urokinase-type plasminogen activator receptor (uPAR) Biomarker Activity (AID 2282998); settings: BioMAP 3C HUVEC, uPAR biomarker ELISA; actives raise or lower the signal
In short: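 HUVEC primary cells; 24 h post-dose; uPAR by ELISA; gain or loss of signal fitted bidirectionally vs DMSO baseline.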

[18] = BSK_3C_VCAM1: BioMAP Diversity Plus: 3C Assay for Vascular cell adhesion molecule 1 (VCAM1) Biomarker Activity (AID 2282999); settings: BioMAP 3C HUVEC, VCAM1 ELISA, cytokine-stimulated; actives raise or lower the signal
In short: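 Human umbilical vein endothelial cells were dosed with compound for 24 h, after which cell-surface VCAM-1 was quantified by ELISA. Bidirectional curve fitting used DMSO as negative control and activity baseline.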

[19] = BSK_4H_Eotaxin3: BioMAP Diversity Plus: 4H Assay for Eotaxin 3 Biomarker Activity (AID 2283000); settings: primary human endothelial cells (HUVEC); actives raise or lower the signal;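 further: CCL26 protein level quantified by ELISA in parallel with SRB cytotoxicity check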
In short: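 Human umbilical vein endothelial cells (BSK_4H system) dosed with test chemical; Eotaxin-3 (CCL26) measured by ELISA 24 h after dosing. Bidirectional curve fitting relative to DMSO negative control as baseline.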

Measured: AC50

Oxysterols receptor LXR-beta (Homo sapiens), sequence (P55055 whole entry, looked up, the tested form may be a part): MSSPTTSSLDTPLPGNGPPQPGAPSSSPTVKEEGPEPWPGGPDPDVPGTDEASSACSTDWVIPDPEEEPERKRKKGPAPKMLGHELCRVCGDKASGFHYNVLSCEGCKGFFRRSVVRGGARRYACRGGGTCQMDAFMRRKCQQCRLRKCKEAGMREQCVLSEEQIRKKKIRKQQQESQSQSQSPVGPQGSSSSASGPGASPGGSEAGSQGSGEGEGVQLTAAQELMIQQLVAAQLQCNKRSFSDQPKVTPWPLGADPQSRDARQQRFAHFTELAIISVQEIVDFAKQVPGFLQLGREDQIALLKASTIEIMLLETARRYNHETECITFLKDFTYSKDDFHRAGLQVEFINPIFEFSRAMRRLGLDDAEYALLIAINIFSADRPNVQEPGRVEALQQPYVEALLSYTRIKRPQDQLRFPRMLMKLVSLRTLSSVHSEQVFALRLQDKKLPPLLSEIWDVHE
Nuclear receptor subfamily 4 group A member 2 (Homo sapiens), sequence (P43354 whole entry, looked up): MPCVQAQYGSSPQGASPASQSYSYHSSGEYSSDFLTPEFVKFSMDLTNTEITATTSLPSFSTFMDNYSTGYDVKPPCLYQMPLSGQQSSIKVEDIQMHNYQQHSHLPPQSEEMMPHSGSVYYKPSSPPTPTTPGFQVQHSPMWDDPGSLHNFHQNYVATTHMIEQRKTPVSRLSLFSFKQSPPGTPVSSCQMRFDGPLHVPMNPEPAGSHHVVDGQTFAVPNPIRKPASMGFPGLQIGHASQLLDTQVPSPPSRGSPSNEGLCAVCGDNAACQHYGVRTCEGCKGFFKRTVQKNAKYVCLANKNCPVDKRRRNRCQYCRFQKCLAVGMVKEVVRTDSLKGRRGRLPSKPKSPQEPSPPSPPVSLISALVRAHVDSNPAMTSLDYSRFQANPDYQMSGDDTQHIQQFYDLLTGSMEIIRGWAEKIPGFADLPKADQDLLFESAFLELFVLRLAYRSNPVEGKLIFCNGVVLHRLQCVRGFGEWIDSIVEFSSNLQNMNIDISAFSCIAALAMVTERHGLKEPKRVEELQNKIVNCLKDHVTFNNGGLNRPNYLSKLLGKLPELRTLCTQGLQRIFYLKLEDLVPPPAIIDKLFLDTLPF
Hepatocyte nuclear factor 4-alpha (Homo sapiens), sequence (P41235 whole entry, looked up, the tested form may be a part): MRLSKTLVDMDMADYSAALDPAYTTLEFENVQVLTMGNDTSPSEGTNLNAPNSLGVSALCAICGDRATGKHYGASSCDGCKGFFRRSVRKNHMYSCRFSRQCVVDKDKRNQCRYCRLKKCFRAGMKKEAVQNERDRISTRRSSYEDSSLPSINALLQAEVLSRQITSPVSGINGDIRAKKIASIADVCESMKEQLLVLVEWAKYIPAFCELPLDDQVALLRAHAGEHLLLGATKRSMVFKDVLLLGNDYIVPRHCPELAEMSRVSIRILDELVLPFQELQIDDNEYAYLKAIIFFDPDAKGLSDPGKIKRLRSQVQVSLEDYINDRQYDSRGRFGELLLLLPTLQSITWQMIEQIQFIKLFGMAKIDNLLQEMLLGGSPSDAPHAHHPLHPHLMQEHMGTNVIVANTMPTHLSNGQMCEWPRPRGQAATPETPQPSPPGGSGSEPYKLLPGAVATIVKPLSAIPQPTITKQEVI
Cellular tumor antigen p53 (Homo sapiens), sequence (P04637 whole entry, looked up): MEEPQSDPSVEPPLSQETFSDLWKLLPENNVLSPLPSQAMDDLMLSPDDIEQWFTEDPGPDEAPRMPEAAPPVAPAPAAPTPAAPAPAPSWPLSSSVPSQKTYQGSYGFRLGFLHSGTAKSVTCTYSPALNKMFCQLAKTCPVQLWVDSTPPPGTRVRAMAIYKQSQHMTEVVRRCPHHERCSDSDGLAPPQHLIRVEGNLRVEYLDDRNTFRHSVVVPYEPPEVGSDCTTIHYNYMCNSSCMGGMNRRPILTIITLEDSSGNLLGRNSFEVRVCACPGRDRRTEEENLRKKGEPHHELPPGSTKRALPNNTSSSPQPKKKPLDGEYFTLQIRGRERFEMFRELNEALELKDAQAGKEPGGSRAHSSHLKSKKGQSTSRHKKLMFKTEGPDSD
Transcriptional activator Myb (Homo sapiens), sequence (P10242 whole entry, looked up): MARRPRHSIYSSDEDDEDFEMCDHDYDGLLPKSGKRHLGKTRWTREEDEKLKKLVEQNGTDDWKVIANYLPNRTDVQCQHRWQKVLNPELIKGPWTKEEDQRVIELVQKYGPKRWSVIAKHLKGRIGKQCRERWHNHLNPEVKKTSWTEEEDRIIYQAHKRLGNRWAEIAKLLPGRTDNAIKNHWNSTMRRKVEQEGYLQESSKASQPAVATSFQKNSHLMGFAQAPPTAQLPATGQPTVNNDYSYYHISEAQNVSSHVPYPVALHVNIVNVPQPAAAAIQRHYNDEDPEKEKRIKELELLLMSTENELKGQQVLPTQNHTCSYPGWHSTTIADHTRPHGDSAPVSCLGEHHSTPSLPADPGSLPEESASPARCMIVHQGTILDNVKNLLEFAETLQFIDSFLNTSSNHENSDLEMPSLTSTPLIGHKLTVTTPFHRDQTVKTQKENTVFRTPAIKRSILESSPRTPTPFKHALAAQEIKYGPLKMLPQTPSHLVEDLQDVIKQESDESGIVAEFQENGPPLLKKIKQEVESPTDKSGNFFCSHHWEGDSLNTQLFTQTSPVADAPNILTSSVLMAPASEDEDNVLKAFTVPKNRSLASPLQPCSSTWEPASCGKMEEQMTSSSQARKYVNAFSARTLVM
Nuclear respiratory factor 1 (Homo sapiens), sequence (Q16656 whole entry, looked up, the tested form may be a part): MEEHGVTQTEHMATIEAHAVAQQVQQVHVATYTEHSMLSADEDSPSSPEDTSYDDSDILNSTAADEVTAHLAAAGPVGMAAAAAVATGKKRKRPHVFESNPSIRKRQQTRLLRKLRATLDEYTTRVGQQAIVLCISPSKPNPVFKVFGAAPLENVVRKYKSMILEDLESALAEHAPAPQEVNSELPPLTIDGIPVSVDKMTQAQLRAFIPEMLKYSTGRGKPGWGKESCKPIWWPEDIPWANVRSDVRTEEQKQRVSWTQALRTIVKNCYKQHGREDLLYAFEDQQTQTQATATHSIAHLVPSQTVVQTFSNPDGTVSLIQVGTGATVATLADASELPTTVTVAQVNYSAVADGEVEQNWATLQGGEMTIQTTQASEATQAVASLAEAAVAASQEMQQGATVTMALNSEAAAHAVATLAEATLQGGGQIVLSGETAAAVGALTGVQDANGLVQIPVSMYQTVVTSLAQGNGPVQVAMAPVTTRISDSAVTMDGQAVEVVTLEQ
Myc proto-oncogene protein (Homo sapiens), sequence (P01106 whole entry, looked up): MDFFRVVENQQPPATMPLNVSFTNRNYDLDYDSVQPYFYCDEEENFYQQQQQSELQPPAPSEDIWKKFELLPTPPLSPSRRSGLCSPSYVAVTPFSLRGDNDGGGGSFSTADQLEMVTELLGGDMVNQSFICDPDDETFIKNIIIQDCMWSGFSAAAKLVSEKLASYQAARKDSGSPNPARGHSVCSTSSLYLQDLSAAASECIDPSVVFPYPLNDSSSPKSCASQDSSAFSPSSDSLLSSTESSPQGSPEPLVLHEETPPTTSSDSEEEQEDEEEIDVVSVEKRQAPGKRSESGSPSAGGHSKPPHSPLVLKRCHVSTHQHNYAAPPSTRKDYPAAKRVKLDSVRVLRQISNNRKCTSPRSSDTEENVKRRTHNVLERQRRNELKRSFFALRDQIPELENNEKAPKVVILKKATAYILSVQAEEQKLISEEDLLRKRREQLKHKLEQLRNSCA
Oxysterols receptor LXR-alpha (Homo sapiens), sequence (Q13133 whole entry, looked up, the tested form may be a part): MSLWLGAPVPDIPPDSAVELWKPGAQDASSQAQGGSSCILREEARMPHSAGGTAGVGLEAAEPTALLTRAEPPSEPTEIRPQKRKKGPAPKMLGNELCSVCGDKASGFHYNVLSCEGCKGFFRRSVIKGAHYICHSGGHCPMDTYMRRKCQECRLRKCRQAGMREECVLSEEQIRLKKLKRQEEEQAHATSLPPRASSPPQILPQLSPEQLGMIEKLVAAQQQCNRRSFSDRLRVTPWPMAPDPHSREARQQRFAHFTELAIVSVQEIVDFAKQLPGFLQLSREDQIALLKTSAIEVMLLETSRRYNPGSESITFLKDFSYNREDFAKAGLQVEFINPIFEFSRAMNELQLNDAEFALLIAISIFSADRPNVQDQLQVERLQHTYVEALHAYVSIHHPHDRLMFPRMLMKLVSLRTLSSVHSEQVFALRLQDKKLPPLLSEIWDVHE
Bile acid receptor (Homo sapiens), sequence (Q96RI1 whole entry, looked up, the tested form may be a part): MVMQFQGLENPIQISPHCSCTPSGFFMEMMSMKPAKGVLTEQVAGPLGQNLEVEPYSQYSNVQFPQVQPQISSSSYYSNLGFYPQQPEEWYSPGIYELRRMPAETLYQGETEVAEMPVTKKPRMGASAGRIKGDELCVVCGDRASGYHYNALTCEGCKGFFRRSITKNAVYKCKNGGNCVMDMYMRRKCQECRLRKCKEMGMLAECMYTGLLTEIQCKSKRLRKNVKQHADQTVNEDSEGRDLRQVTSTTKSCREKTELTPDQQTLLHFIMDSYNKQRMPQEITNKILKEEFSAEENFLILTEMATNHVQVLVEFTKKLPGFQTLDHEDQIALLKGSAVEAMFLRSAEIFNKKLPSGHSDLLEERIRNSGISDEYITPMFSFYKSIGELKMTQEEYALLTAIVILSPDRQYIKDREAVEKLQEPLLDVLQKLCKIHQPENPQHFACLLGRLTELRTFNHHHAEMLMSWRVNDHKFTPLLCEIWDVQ

CCCCCCCCCCOS(=O)(=O)O
inactive: [1] | [2] | [3] | [4] | [5] | [6] | [8] | [9]
active: [7] 99.5 µM

COC=O
inactive: [10] | [11] | [12] | [13] | [3] | [4] | [5] | [6] | [7]

Cc1cc(C)c(C)c(O)c1
not listed: [1] | [7] | [11] | [12] | [16] | [17] | [18] | [19]
inactive: all other assays above

Cc1ccc(C(C)(C)C)cc1
inactive: [14] | [12] | [13] | [15] | [2] | [4] | [5] | [7] | [9]

OC1CCCC1
not listed: [1] | [9] | [10] | [11] | [16] | [17] | [18] | [19]
inactive: all other assays above

O=C(O)c1cc2ccccc2nc1C(=O)O
not listed: [1] | [5] | [10] | [13] | [16] | [17] | [18] | [19]
inactive: all other assays above

N#[N+]c1ccc2c(S(=O)(=O)[O-])cccc2c1O
not listed: [1] | [5] | [8] | [10] | [12]
inactive: all other assays above

O=S1(=O)OC(c2ccc(O)cc2)(c2ccc(O)cc2)c2ccccc21
inactive: [14] | [11] | [12] | [15] | [2] | [3] | [4] | [5] | [8]

Cc1cccc(OCCOc2cccc(C)c2)c1
active: [7] 26.7 µM
inactive: [14] | [13] | [2] | [3] | [4] | [5] | [8]

[Cl][Bi]([Cl])([c]1ccccc1)([c]1ccccc1)[c]1ccccc1
inactive: [14] | [11] | [13] | [15] | [2] | [3] | [4] | [5] | [8]
active: [6] 0.463 µM | [7] 0.999 µM | [9] 6.07 µM

OCCN(CCO)c1ccccc1
not listed: [1] | [10] | [11] | [13] | [16] | [17] | [18] | [19]
inactive: all other assays above

N#CCc1ccc(Cl)cc1Cl
inactive: [14] | [13] | [2] | [3] | [4] | [5] | [6] | [7] | [8] | [9]
